Source: PubChem BioAssay
Compounds with a hit are over-represented: about 1.6% of the library has one in this group of screens.
UBC9 SUMO inh = inhibitors of human SUMOylation (UBC9); inhibition, % at 35 µM; HTRF SUMOylation assay, SAE1/SAE2 + UBC9, in vitro; P63279; actives 0.36% (n = 290,000); in the data active means inhibition above about 50%, passing the limit was not always enough
Target sequence (P63279 whole entry, looked up): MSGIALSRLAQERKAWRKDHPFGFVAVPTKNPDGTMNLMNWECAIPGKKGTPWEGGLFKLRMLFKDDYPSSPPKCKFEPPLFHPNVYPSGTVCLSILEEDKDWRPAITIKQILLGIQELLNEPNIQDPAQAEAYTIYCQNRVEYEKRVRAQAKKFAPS
Casp6 inh = inhibitors of human caspase-6; P55212; purified caspase-6, Z-VEID-R110 cleavage fluorescence; inhibition, % at 12.5 µM; actives 0.53% (n = 350,000); AID 686996;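 active means mean inhibition across replicates at least about 35%, with every replicate also reaching that limit, limit read from the data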;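 further: 0% = median of neutral control wells and 100% = no fluorescence left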
SIRT5 block = sirtuin-5 (human) deacylase inhibition; actives 1.1% (n = 330,000); Purified SirT5, succinyl-peptide AMC, trypsin-coupled fluorescence; Q9NXA8; inhibition, % at 15 µM; in the data active means inhibition above about 15%
Target sequence (Q9NXA8 whole entry, looked up): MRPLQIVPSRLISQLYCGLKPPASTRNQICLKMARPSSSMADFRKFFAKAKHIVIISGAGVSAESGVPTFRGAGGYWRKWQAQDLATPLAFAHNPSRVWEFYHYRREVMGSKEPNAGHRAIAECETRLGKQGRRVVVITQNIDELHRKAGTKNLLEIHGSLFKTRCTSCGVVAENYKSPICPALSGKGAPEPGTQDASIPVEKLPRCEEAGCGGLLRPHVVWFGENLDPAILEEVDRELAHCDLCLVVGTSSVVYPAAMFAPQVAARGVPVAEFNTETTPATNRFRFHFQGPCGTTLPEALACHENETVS
NSD2 inh = blocks human histone methyltransferase NSD2; inhibition, % at 12.5 µM; AID 743445; actives 0.54% (n = 310,000); NSD2 peptide methylation, AlphaScreen, 120 min; in the data active means inhibition above about 50%
AlphaScreen art = counter-screen for NSD2 inhibitors: AlphaScreen artifacts; AC35, µM (highest dose often 10 µM), without a hit: at the top dose activity change, negative = signal loss; shares compounds with NSD2 inh; actives 9.4% (n = 1,500); AlphaScreen artifact counterscreen, preloaded methylated H4 peptide; call rule not given here
Starred values were filed as active, the others as inactive; ? = inconclusive; / = no result given.

SMILES	UBC9 SUMO inh	Casp6 inh	SIRT5 block	NSD2 inh	AlphaScreen art
CCCC(=O)N1CC2(CN(C(=O)CC3CC3)C2)c2c(n(C)c3cc(OC)ccc23)[C@@H]1CO	/	-2	3	/	/
O=C(Nc1cccc(O)c1)c1ccc(Br)cc1	-12	/	/	67*	0%
C[C@H]1CN([C@@H](C)CO)C(=O)Cc2cc(NC(=O)NC3CCCCC3)ccc2O[C@H]1CN(C)Cc1ccc(C(=O)O)cc1	/	1	1	/	/
CCN(CC)CCCNc1cc(C)c(C#N)c2nc3ccccc3n12	/	-1	/	122*	-5%
CCN(CC)CCNC(=O)Cn1nc(Cc2ccncc2)c2ccccc2c1=O	-9	-36	-3	2	/
COc1ccc(CCNc2c([N+](=O)[O-])ncn2C)cc1OC	-7	1	-2	61*	-3%
Cc1cc(NC(=O)CSc2ccc3nnc(-c4ccccc4)n3n2)no1	29	0	-4	4	/
CCCCC[C@H](O)/C=C/[C@@H]1[C@@H](C/C=C\CCCC(=O)O)[C@@H](O)C[C@H]1O	-25	-1	-4	/	/
Cc1cc2c(OCC(O)CNC3CCCCC3)cccc2[nH]1 (stereo unspecified)	16	-17	-6	54*	-2%
Cc1c(N=C2C=C(Br)C(=O)C(Br)=C2)c(=O)n(-c2ccccc2)n1C	?	18	3	30	/
O=C(CN1CCN(S(=O)(=O)c2ccc3ccccc3c2)CC1)Nc1ccc(N2CCOCC2)cc1	-2	3	0	1	/
COc1ccc(NC(=O)c2ccc(F)c(F)c2)c2ccccc12	-5	-1	-4	54*	0%
Cc1ccc2cccc(NC3OC(=O)c4ccccc43)c2n1 (stereo unspecified)	36	/	/	87*	-5%
COCCn1c(N)c(N(Cc2ccccc2)C(=O)c2cc(=O)[nH]c3ccccc23)c(=O)[nH]c1=O	/	2	0	93*	-6%
O=C(N/N=C/c1c[nH]c2ccccc12)c1ccncc1	-9	-4	4	2	/
O=S(=O)(c1ccc(F)cc1)N1CCCCN2[C@@H](CO)[C@H](c3ccc(-c4ccccc4)cc3)[C@@H]2C1	/	0	10	/	/
NC(=O)c1nsc(C(=O)N(c2ccccc2)C(C(=O)NCC2CCCO2)c2ccc3ncccc3c2)c1N (stereo unspecified)	-8	2	-3	59*	6%
O=C(Oc1ccccc1)c1cccc(N2C(=O)CCC2=O)c1	-6	/	/	-3	/
CCC(=O)Nc1ccc2c(c1)C(=O)N(C)[C@H]1CC[C@@H](CC(=O)NCCN3CCCCC3)O[C@@H]1CO2	/	2	-1	/	/
CCNC(=O)C[C@H]1CC[C@H]2[C@@H](COc3ccc(NC(=O)Nc4ccccc4OC)cc3C(=O)N2C)O1	/	4	2	/	/
COC(=O)C[C@@H]1CC[C@@H]2[C@@H](COc3ccc(NC(=O)c4cnccn4)cc3C(=O)N2C)O1	/	-2	1	/	/
CCOC(=O)C1=C(c2ccccc2)N=c2s/c(=C\c3ccc(O)cc3)c(=O)n2C1c1cccs1 (stereo unspecified)	5	-4	0	-2	/
COc1ccc(NS(=O)(=O)c2cc(NC(=O)COc3ccccc3)ccc2N2CCOCC2)cc1	/	-3	/	60*	-3%
CC1CC(C)CN(C(=O)c2ccc3c(c2NCCO)C(=O)c2ccccc2C3=O)C1 (stereo unspecified)	-39	/	/	81*	8.1µM*
CC[n+]1ccc(/C=C/c2ccc(N(C)C)cc2)c2ccccc21	-247	-7	4	94*	8.7µM*
SMILES	UBC9 SUMO inh	Casp6 inh	SIRT5 block	NSD2 inh	AlphaScreen art
Cc1ccn2c(NC3CCCC3)c(-c3ccncc3)nc2c1	9	-2	-2	-2	/
COc1ccccc1-c1ccc2c(c1)O[C@H](CN(C)Cc1ccc3c(c1)OCO3)[C@H](C)CN([C@@H](C)CO)S2(=O)=O	/	-2	?	/	/
O=C1Cc2ccccc2C(=O)N1c1ccccc1	26	26	-1	86*	-7%
Cc1ccc(N2C(=O)c3ccccc3C2C(=O)c2cc(C)ccc2O)cc1 (stereo unspecified)	4	3	1	-3	/
NCC[C@H]1CC[C@H](NC(=O)C2CC2)[C@H](CO)O1	/	0	1	/	/
CCN(CC)CCSc1nc2ccccc2c(=S)n1-c1ccccc1	19	-8	0	108*	-15%
CC(=O)Nc1ccc(NC2=C(Cl)C(=O)c3ccccc3C2=O)cc1	-20	-1	-5	-7	/
Cc1nc2ccc(S(=O)(=O)N3CCCCC3)cc2s1	24	2	2	51*	-1%
CC(=O)Nc1ccc(NCc2ccc(C)s2)cc1	4	5	-7	56*	-3%
Cc1ccc(S(=O)(=O)N2CCN(C(=O)CSc3ncn[nH]3)CC2)c(C)c1	/	-1	-6	1	/
Cc1ccccc1-c1noc(C23CC4CC(CC(C4)C2)C3)n1	3	/	/	63*	6%
Cc1ccc2occ(/C=N/NC(=O)[C@@H](N)Cc3ccccc3)c(=O)c2c1	22	2	/	2	/
CC(=NO)c1cc(Br)c2cccc3c2c1CC3	/	0	/	66*	-3%
Cc1ccc(O)c(CNc2cccc3cccnc23)c1	76	23	-1	118*	-5%
Cc1ccc2c(c1)c1c(n2CC(O)CN2CCCCCC2)CCCC1 (stereo unspecified)	-2	/	-6	23	/
O=c1[nH]c(-c2ccccn2)cc2ccccc12	-8	/	/	-5	/
COc1ccc(C)cc1S(=O)(=O)Nc1ccccc1C	7	/	/	69*	1%
CNCc1ccccc1Sc1ccc(OC)c(OC)c1	36	/	/	56*	-5%
Nc1nonc1C(=O)NCCNC(=O)c1ccccc1F	-2	/	/	67*	2%
CC1(C)Cc2c(c(-c3ccccc3)nc3sc4c(=O)[nH]c(=S)[nH]c4c23)CO1	28	/	/	/	/
CC(Nc1ccc2ccccc2c1)C(=O)N/N=C/c1ccncc1 (stereo unspecified)	/	61*	1	141*	-4%
CCOc1cccc(/C=N/NC(=S)Nc2ccccc2[N+](=O)[O-])c1O	34	-1	-2	-2	/
CN1C(=O)c2cc(NC(=O)Nc3ccccc3)ccc2OC[C@H]2O[C@H](CC(=O)NC3CCC3)CC[C@H]21	/	0	0	/	/
Cc1cc(=O)n2[nH]c(-c3ccco3)nc2n1	3	/	/	68*	-6%
O=C(COC(=O)c1ccc([N+](=O)[O-])s1)Nc1ncc(C(F)(F)F)cc1Cl	25	/	/	75*	0%
O=C(O)c1cc(N/N=C/c2ccc3c(c2)OCO3)ccc1Cl	16	-3	9	75*	-2%
